Rows were chosen to be rich in hits. Some 1.1% of all compounds tested hit in one or more screens of this group.
VLA-4 inh: inhibition in a human VLA-4 binding assay | P13612 | VLA-4 expressing cells, ligand binding flow cytometry | inhibition, % (about 7 µM as worked out from the volumes in the protocol) | 0.2% of 330,000 active | AID 2557; in the data active = inhibition above about 50%
CaV13 ICDI inh: Disruptors of the CACNA1D IQ motif to Ca2+-dependent inactivation inhibitor domain association, primary screening, Förster resonance energy transfer in intact living …; HEK cells, CFP/YFP FRET ICDI-IQ, plate reader, 10 min; percent FRET-ratio fall versus neutral wells; inhibition, % at 12.3 µM; 0.098% of 340,000 active; AID 743397;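 active = mean replicate inhibition of at least 30% and at least 1% of replicates passing that level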
Granule exo inh: lytic granule exocytosis inhibition | TALL-104 LAMP-1 surface exposure, flow cytometry; cells stimulated with thapsigargin and PMA | inhibition, % at 10 µM | 0.66% of 360,000 active | AID 651702;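 active = inhibition above about 55%, limit read from the data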
ABCB6 inh 2: inhibitors of human ABC transporter ABCB6; fluorescence ratio to DMSO, % at 10 µM; Q9NP58; K562-ABCB6 porphyrin accumulation, flow cytometry, 1 h; stronger effect = lower value; 0.19% of 360,000 active;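 active = fluorescence ratio to DMSO below 75%, the collection mean minus 3 SD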;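 also: signal is porphyrin accumulated inside mitochondria; lower ratio means ABCB6 inhibition with less porphyrin fluorescence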
VLA-4 mod pick: human VLA-4 allosteric modulation in cherry picked compounds; shares compounds with VLA-4 inh; U937 cells, HUTS-21 LIBS mAb binding, flow cytometry; LDV ligand present at threefold Kd; inhibition, % at 6.7 µM; 2% of 1,300 active; AID 2813; in the data active = inhibition above about 40%
Each line names hits and unclear results; the compound was inactive in the other large screens (follow-up assays come after a bar, where shown).

N#Cc1ccsc1NC(=O)CCc1ccccc1	none
Cc1ccc(S(=O)(=O)NNC(=O)CCC(=O)Nc2ccc(C)cc2C)cc1	none | VLA-4 mod pick inactive
CN(C)CCN(C(=O)/C=C/c1cccs1)c1nc2ccc(Br)cc2s1	none
Cc1ccc(C(=O)/C=C\C(=O)c2ccc(C)cc2)cc1	VLA-4 inh 68 | VLA-4 mod pick inactive
O=C(Nc1ccc(F)cc1F)N1CCN(C/C=C/c2ccccc2)CC1	VLA-4 inh 55 | VLA-4 mod pick inactive
c1ccc(-c2cnnn2-c2ccccc2)cc1	none
N#Cc1ccc(C(=O)NCC2CCN(C(=O)C(=O)c3cccs3)CC2)cc1	none (no result: VLA-4 inh, Granule exo inh, ABCB6 inh 2)
O=C1CC(c2ccccc2)CC(O)=C1C=NCc1ccccc1 (stereo not given)	none
Cc1ccccc1CNC(=O)c1ccc2nc(N3CCOCC3)sc2c1	none | VLA-4 mod pick inactive
COCCN(Cc1cc2cc3c(cc2nc1Cl)OCO3)C(=O)Nc1ccc(OC)cc1	VLA-4 inh 54 | VLA-4 mod pick inactive
Cc1ccc(-c2cc(C(=O)Nc3c(C)n(C)n(-c4ccccc4)c3=O)[nH]n2)c(O)c1	none | VLA-4 mod pick inactive
COC(=O)C1=C(C)NC(=S)NC1c1cccc(OC)c1 (stereo not given)	none (no result: VLA-4 inh, Granule exo inh, ABCB6 inh 2)
COC(=O)c1cc2c(c3c4cc(C)ccc4n(S(=O)(=O)c4ccc(OC)cc4)c13)C(=O)N(Cc1ccccc1)C2	none (no result: VLA-4 inh, Granule exo inh, ABCB6 inh 2)
NC(=O)c1c(NC(=O)c2c(F)cccc2F)sc2c1CCN(Cc1ccccc1)C2	none
COc1ccccc1C(=O)Nc1ccnn1C1CCN(Cc2cnc(N(C)C)s2)CC1	none
N#CCCS(=O)(=O)c1ccc(N)cc1	none
COc1cccc(N2CCN(C(=O)c3ccc(Cl)c(NC4=NC5CS(=O)(=O)CC5S4)c3)CC2)c1 (stereo not given)	none | VLA-4 mod pick inactive
COc1ccc(C(=O)NCC(=O)OCc2ccc(Cl)cc2Cl)cc1OC	none
CC[C@@H]1C=C(C(=O)O)[C@H](c2cccc(C)c2)N1S(=O)(=O)c1ccc(C)cc1	none | VLA-4 mod pick inactive
COc1ccc(C(=O)N2CCC(C(=O)Nc3ccc(OC)c(OC)c3)CC2)cc1	none (no result: CaV13 ICDI inh) | VLA-4 mod pick inactive
COc1ccc(C)cc1NC(=O)NCc1ccc(F)cc1	none | VLA-4 mod pick inactive
CCN1CCN(Cc2ccc(NC(=O)c3ccc(C)c(NC(=O)N4CCNC4=O)c3)cc2C(F)(F)F)CC1	none | VLA-4 mod pick inactive
CCCCOC(=O)c1[nH]c2c(c1C)C(=O)CC(c1cc(OC)c(OC)c(OC)c1)C2 (stereo not given)	none
O=C(N[C@H](Cc1ccccc1)C(=O)NCCCc1ccccc1)[C@H]1O[C@@H](n2ccc(=O)[nH]c2=O)[C@H](O)[C@@H]1O	none (no result: VLA-4 inh, Granule exo inh, ABCB6 inh 2)
Cc1ccc(-c2nn3c(C)nnc3c3ccccc23)cc1S(=O)(=O)NCc1ccco1	none | VLA-4 mod pick inactive
Cc1cccn2c(=O)c3cc(C#N)c(=O)n(-c4c(C)n(C)n(-c5ccccc5)c4=O)c3nc12	none
COc1ccccc1C1CCN(Cc2ccc(Cl)c(Cl)c2)CC1	none
Cc1ccc(NC(=O)CSc2nc3ccccc3c(=O)n2CCCC(=O)NCCCN2CCOCC2)cc1C	none
C[C@H](O)[C@@H]1C(=O)N2CCc3c([nH]c4c(-c5ccc6c(c5)OCO6)cccc34)[C@@H]2C[C@@H]1N(C)C(=O)Nc1ccccc1	none (no result: VLA-4 inh, Granule exo inh, ABCB6 inh 2)
O=C(Nc1ccccc1)NC1CCS(=O)(=O)C1 (stereo not given)	none (no result: CaV13 ICDI inh)
COc1ccc(C)cc1NC(=O)NC1CCCc2ccccc21 (stereo not given)	none
CCN(CC(=O)Nc1ccc(NC(C)=O)cc1)C(=O)/C=C/c1cccs1	VLA-4 inh 54 | VLA-4 mod pick inactive
O=C(COC(=O)c1ccc(O)cc1)Nc1cc(C(F)(F)F)ccc1Cl	none
O=C(CSc1ncnc2scc(-c3ccccc3)c12)N1CCN(Cc2ccc3c(c2)OCO3)CC1	none
O=C(CSc1n[nH]c(=O)n1-c1ccc2c(c1)OCCO2)Nc1ccccc1	none
CC1CCCC(NC(=O)CCNS(=O)(=O)c2ccc(Br)cc2)C1C (stereo not given)	VLA-4 inh 52 | VLA-4 mod pick inactive
O=C(Oc1ccc2ccccc2c1)c1cncc(Br)c1	none
CNS(=O)(=O)c1cccc(C(=O)OCC(=O)NC2CCCC(C)C2C)c1 (stereo not given)	none | VLA-4 mod pick inactive
COC(=O)c1cc2c(c3c4cc(F)ccc4n(C(=O)c4ccccc4)c13)C(=O)N(C1CCCCC1)C2	none (no result: VLA-4 inh, Granule exo inh, ABCB6 inh 2)
Nc1[nH]c(C(=O)c2ccccc2)c(-c2ccc3ccccc3c2)c1C(=O)NC1CC1	none (no result: VLA-4 inh, Granule exo inh, ABCB6 inh 2)
